# In all, about 330,000 compounds went through this assay and about 1,500 (0.45%) were called active. Many of the other results were omitted from the sample, so actives are more common in it than they were. Unmarked numbers belong to inactive results. Rule as the data show it: active = inhibition above about 45% (passing the limit was not always enough); inconclusive = no clear call, values can overlap the other calls.
# Target: Ubiquitin-conjugating enzyme E2 N (Homo sapiens) (UniProt P61088)
# Assay: blockers of UBC13 ubiquitin chain synthesis – biochemical, TR-FRET, uHTS, primary screen (AID 485273)
# Conditions: UBC13 polyubiquitin chain formation, at 20 µM, active compounds read high
# Ubiquitin-conjugating enzyme E2 N (Homo sapiens), sequence (P61088 whole entry, looked up): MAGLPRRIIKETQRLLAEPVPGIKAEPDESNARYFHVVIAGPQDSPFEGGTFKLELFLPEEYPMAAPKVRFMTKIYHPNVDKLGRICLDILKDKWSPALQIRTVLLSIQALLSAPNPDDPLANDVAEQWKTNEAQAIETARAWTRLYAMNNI
row,SMILES,inhibition
1,COCCn1c(SCC(=O)Nc2ccccc2F)nc2c(c1=O)SCC2,-6.9%
2,O=C(NCC(c1cccs1)N1CCOCC1)c1cc(-c2ccccn2)nc2ccccc12 (centres undefined),1.9%
3,Cc1ccc2c(c1)N(CC(=O)N1CCC(O)CC1)C(=O)CO2,-0.3%
4,CC(=O)Nc1cccc(NC(=O)c2ccc3c(c2)CCN3S(C)(=O)=O)c1,-2.7%
5,CC1(C)Cc2ccccc2-c2nc(CN3CCOCC3)[nH]c(=O)c21,-5.3%
6,Cc1ccc(NC2=C(Cl)C(=O)OC2OC(=O)c2ccccc2C)cc1 (centres undefined),53.9% (active)
7,CC1(C)Cc2ccccc2-c2[nH]c(=S)[nH]c(=O)c21,62.2% (active)
8,O=C(CCl)NNc1nc(-c2ccccc2)c2cc(Cl)ccc2n1,-10.6%
9,C=CCN(CC=C)CCOc1ccccc1[N+](=O)[O-],3.5%
10,COc1ccc(CNS(=O)(=O)c2ccc(NC(=O)N3CCCCC3)cc2)cc1,-9.2%
11,CN(C)C(=O)c1ccc2c(c1)C1C3CCC(C3)C1C(c1ccccc1)N2 (centres undefined),-13.6%
12,C#CCOCCOCCOCCNc1nc(N2CCN(C(=O)CCCCCCCCCCNC(=O)Cn3cc(CCCCCN)nn3)CC2)nc(N2CCN(C(=O)CCCCCCCCCCNC(=O)[C@H](CO)n3cc(CCCSC)nn3)CC2)n1,128% (active)
13,COc1ccc(C(CNC(=O)c2cccc(NS(=O)(=O)c3ccc(C)c(F)c3)c2)N2CCCC2)cc1 (centres undefined),55.5% (active)
14,C#CCOCCOCCOCCNc1nc(N2CCN(C(=O)C([C@@H](C)CC)n3cc(C(N)COC(=O)C(F)(F)F)nn3)CC2)nc(N2CCN(C(=O)[C@H](Cc3ccc(O)cc3)n3cc(C(N)[C@H](C)CC)nn3)CC2)n1 (some centres undefined),37.1%
15,COc1ccc(C)cc1NC(=S)Nc1ccccc1SC,-7.3%
16,Cc1cc(C)cc(OCC(=O)NCc2cc(C)nc3ccccc23)c1,7.7%
17,CCN1C(=S)N[C@@H](CCc2ccccc2)[C@H](C(=O)OC)[C@H]1C,4.5%
18,Cc1cc(C)n(CC(O)CN(c2ccccc2)S(=O)(=O)c2ccc3ccccc3c2)n1 (centres undefined),-8.5%
19,C#CCOCCOCCOCCNc1nc(N2CCN(C(=O)[C@H](CCC(=O)O)n3cc(CN)nn3)CC2)nc(N2CCN(C(=O)[C@H](CCC(=O)O)n3cc(CN)nn3)CC2)n1,2.2%
20,CCN1CCCC1CNC(=O)c1cc2c(=O)n(C)c3ccccc3c2n1C (centres undefined),30.3%
21,COc1ccc(N(C(=O)c2snc(C(N)=O)c2N)C(C(=O)NC2CCCC2)c2ccc(C)o2)c(OC)c1 (centres undefined),12.9%
22,CCCCn1c(N)c(N(CC)C(=O)c2ccccc2C(F)(F)F)c(=O)[nH]c1=O,-4.3%
23,CCOC(=O)c1ccc(NC(=O)c2nc[nH]c2C(=O)NCc2ccccc2)cc1,65% (active)
24,O=C(CN1CCN(c2ccc(F)cc2)CC1)Nc1cccc(C(F)(F)F)c1,-4.5%
25,CCC(C(=O)NC1CCCC1)N(C(=O)c1snc(C(N)=O)c1N)c1ccc2c(c1)OCCO2 (centres undefined),86.7% (active)

row,SMILES,inhibition
1,COc1ccc(-n2nc(C(=O)Nc3cc(OC)c(OC)c(OC)c3)c3ccccc3c2=O)c(OC)c1,21.2%
2,Cc1ccccc1C(=O)OC1OC(=O)C(Cl)=C1Nc1ccccc1 (centres undefined),78% (active)
3,O=C(O)CCn1c(SCc2cc(=O)n3ccccc3n2)nc2ccsc2c1=O,-6.3%
4,CCC1=Nc2cc(C(=O)NCCN3CCCC3)ccc2Sc2ccc(C)cc21,17.6%
5,CCOC(=O)c1[nH]cnc1C(=O)Nc1ccccc1C,-4.7%
6,CCOC(=O)c1nnn(-c2nonc2OC)c1-c1ccccc1,1%
7,Cc1c(C(=O)N2CCCC2)c(S(=O)(=O)NCC(C)c2ccccc2)c(C)n1C (centres undefined),-2.8%
8,Cc1ccccc1C(=O)O,-9%
9,COc1ccc2sc(-c3ccc(S(C)(=O)=O)cc3)c(C#Cc3cncn3C)c2c1,47.1% (active)
10,O=S(=O)(c1ccccc1)N1CN(Cc2ccc(F)cc2)c2nc3ccccc3nc21,-1.4%
11,N#CCCn1ncc2ccccc21,0.9%
12,COC(=O)c1ccccc1NC(=O)C1CCN(C(=O)N2CCOc3ccccc32)CC1,6.2%
13,O=c1cc(CO)oc(C(Nc2cccc([N+](=O)[O-])c2)c2ccccn2)c1O (centres undefined),94.8% (active)
14,O=C(COC(=O)/C=C/c1nc2ccccc2s1)Nc1ccccc1Oc1ccccc1,-4.1%
15,CNC(=O)c1sc(Nc2ccc(OCc3ccccc3)cc2)nc1C,6.9%
16,Cc1cccc(-n2cnc(C(=O)NNC(=S)Nc3ccccc3)c2)n1,84.4% (active)
17,O=S(=O)(NC1CCCC1)c1ccc(-n2cnnn2)cc1,0.2%
18,Nc1nc(SCC(=O)NN(c2ccccc2)c2ccccc2)n[nH]1,-4.6%
19,CC(C)(C)c1cc2cccnc2n1Cc1cccc(F)c1,11.4%
20,C=CCNC(=O)/C(=C\c1cccc([N+](=O)[O-])c1)NC(=O)c1ccccc1,5.9%
21,OCCCNc1nccc(-c2cc(Nc3cccc(Cl)c3)ncn2)n1,35.7%
22,O=C(Nc1nnc(-c2ccccc2)o1)c1cc(-c2cccs2)nc2ccccc12,-31.4%
23,Cc1ccc(NC(=O)c2cc([N+](=O)[O-])ccc2Cl)c(O)c1,2.4%
24,CC1(C)NC(=O)N(CC(=O)Nc2cc(C(F)(F)F)cc(C(F)(F)F)c2)C1=O,0.4%
